# Measured values: PubChem BioAssay (NCATS)
# The source made the active and inactive calls. Where a call stands in place of a potency, no number is given. Calls come from the whole dose curve; as a rule, active = well fitted inhibition curve with a large enough effect; inconclusive = small, poorly fitted or top-dose-only effect; inactive = no such curve, though single readings can be large or run the other way.
# Target: Single-stranded DNA cytosine deaminase (Homo sapiens) (UniProt Q9GZX7)
# Assay: Validation qHTS assay for inhibitors of Activation Induced Cytidine Deaminase (AID): AID signal (AID 1347429)
# Settings: Recombinant AID, FRET ssDNA deamination with UDG, fluorescence; series mostly up to 115 µM
# Text: Assay Provider (PI) Patricia Gearhart Ph.D. National Institute on Aging National Institute of Health (NIH), Bethesda, MD Assay Provider (PI) Rahul Kohli Ph.D. Perelman School of Medicine University of Pennsylvania, Philadelphia, PA Activation-Induced Deaminase (AID) is a cytosine deaminase which converts cytosine into uracil within stretches of ssDNA. The presence of uracil in DNA initiates a cascade of mutagenic DNA repair to introduce point mutations and DNA double strand breaks. Specific targeting of AID to the immunoglobulin heavy chain loci (Igh) promotes mutagenesis in the antibody variable region for somatic hypermutation (SHM) or switch regions leading to class switch recombination (CSR). However, AID also plays a role in accumulating unnecessary mutations across the genome. Mis-targeting of AID results in the initiation of tumor development and leads to greater drug resistance among cancer cells when continually expressed. To identify an AID inhibitor, a small molecule library will be screened in collaboration with NCATS core facility at NIH. To confirm biological function, inhibitors will be examined in an in vitro murine B-cell activation assay and subsequent secondary validation screens. Top molecules will be further screened to identify inhibitory efficacy against a wild type primary splenocytes assay. Using these approaches, we hope to identify a small molecule with great efficacy and low toxicity for use as a molecular probe to further characterize AID's intricacies, or even as a therapeutic. A FRET based analysis of cytosine deamination, was developed to identify potential inhibitors of AID catalytic activity. This screen has two signal output, Read 1 evaluates the AID inhibition response. The second readout (Read 2) evaluates UDG response and is uses as a counterscreen to exclude false positive inhibitors. Inhibition in AID and inactivity in the UDG signal is the desired outcome for this assay.
# PROTOCOL TABLE SEQUENCE No. (e.g., 1, 2, 3, etc.); […] (e.g., Cells, Incubation, Reagent, etc.); VALUE; DESCRIPTION 1a; Reagent; 3 uL; [4/3x] […] 250 nM DJC20 / 250 nM DJC23 [Substrate] 5; Time; 4 hr; incubation at room temperature 6; Reagent; 4 uL; [2x] 250 mM NaOH 7; Time; 15 sec; centrifuge at 1000 rpm 8; Time; 30 min; incubation at room temperature 9a; Detection; fluorescence (Read 1: AID); EnVision (PerkinElmer) plate reader, 540 excitation and 590 emission filters 9b; Detection; fluorescence (Read 2: UDG); EnVision (PerkinElmer) plate reader, 560 excitation and 665 emission filters NOTES (numbers refer to sequence above) 1a; Reagents were dispensed in a medium-binding black solid-bottom Greiner plates (789176F) using a BioRptr liquid dispenser. Dispense 3 uL of [4/3x] 1 uM AID (provided by Kohli lab) and [4/3x] 2 U/mL UDG (NEB M0280L) into columns 1, 2, 5 to 48. 1b; Dispense 3 uL of [4/3x] 2 U/mL UDG into column 3. 1c; Dispense 3 uL of [4/3x] 1 uM AID into column 4. 2a; Compound ([…] [uM] (0.64; 3.2; 16; 80; 400; 2,000; 10,000; 20,000) double pin-transferred (Dip Factor = 2) using the Kalypsys (Wako USA) pintool equipped with a 1536 pinhead for a final concentration range of 7.32 nM - 114 uM. 2b; 10 mM Aurintricarboxylic Acid (Sigma A1895) (ATA, 8-point, n = 2, 1:2.5 dilution in column 2) double pin-transferred (Dip Factor = 2) using the Kalypsys (Wako USA) pintool equipped with a 1536 pinhead for a [final] range of 186 nM - 114 uM. 3; Room temperature incubation. 4; Dispense 1 uL of substrate mixture from the Kohli lab [4x] […] DJC20 and [4x] 250 nM DJC23 into columns 1 to 48 . 5; Room temperature incubation. 6; Dispense 4 uL of substrate mixture [2x] 250 mM NaOH into columns 1 to 48. 7; Centrifugation step to remove bubbles. 8; Room temperature incubation 9a; Fluorescence signal (column label AID) was read using the EnVision plate reader. Excitation filter = 540(8) nm, barcode = 311; Emission filter = 590(20) nm, barcode = 217; Mirror = D555, barcode = 405. […]
# Sequence of Single-stranded DNA cytosine deaminase (Homo sapiens) (Q9GZX7 whole entry, looked up): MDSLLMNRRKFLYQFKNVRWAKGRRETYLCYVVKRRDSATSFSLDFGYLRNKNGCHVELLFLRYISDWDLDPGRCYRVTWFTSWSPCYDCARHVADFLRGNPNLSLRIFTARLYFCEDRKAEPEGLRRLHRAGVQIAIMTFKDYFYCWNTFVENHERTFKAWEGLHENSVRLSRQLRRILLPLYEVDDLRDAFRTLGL
row,SMILES,Potency
1,C[N+](C)(C)CCOC(N)=O,inactive
2,COc1cc2c(cc1OC)-c1cc(=Nc3c(C)cc(C)cc3C)n(C)c(=O)n1CC2,inactive
3,CCCCCCCC/C=C\CCCCCCCC(=O)NCc1ccc(O)c(OC)c1,inactive
4,CCN1CCc2nc(N)oc2CC1,inactive
5,CN(C)CCCN1c2ccccc2Sc2ccccc21,inactive
6,NC(N)=N/N=C/c1c(Cl)cccc1Cl,inactive
7,CC[N+](C)(C)c1cccc(O)c1,inactive
8,COc1ccc(CCN(C)CCCC(C#N)(c2cc(OC)c(OC)c(OC)c2)C(C)C)cc1OC (stereo not given),inactive
9,CCN(CC)CC(=O)Nc1c(C)cccc1C,inactive
10,NC/C=C/C(=O)O,inactive
11,CCCCCN(CCCCC)C(=O)C(CCC(=O)O)NC(=O)c1ccc(Cl)c(Cl)c1 (stereo not given),inactive
12,CCCCNc1ccc(C(=O)OCCN(C)C)cc1,inactive
13,O=C(O)CP(=O)(O)O,inactive
14,CN=C(NC#N)NCCSCc1nc[nH]c1C,inactive
15,CC(C)[N+](C)(CCOC(=O)C1c2ccccc2Oc2ccccc21)C(C)C,inactive
16,COc1cc(Cc2cnc(N)nc2N)cc(OC)c1OC,inactive
17,O=C(O)CN(CCOCCOCCN(CC(=O)O)CC(=O)O)CC(=O)O,inactive
18,Cc1nc2sccn2c(=O)c1CCN1CCC(=C(c2ccc(F)cc2)c2ccc(F)cc2)CC1,inactive
19,CO[C@@]1(NC(=O)CSCC#N)C(=O)N2C(C(=O)O)=C(CSc3nnnn3C)CS[C@@H]21,inactive
20,CSc1ccc(C(=O)c2[nH]c(=O)[nH]c2C)cc1,inactive

row,SMILES,Potency
1,COCCOC(=O)C1=C(C)NC(C)=C(C(=O)OC(C)C)C1c1cccc([N+](=O)[O-])c1 (stereo not given),inactive
2,Cc1ccc(Cl)c(Nc2ccccc2C(=O)O)c1Cl,inactive
3,CCCN1C[C@H](CSC)C[C@@H]2c3cccc4[nH]cc(c34)C[C@H]21,inactive
4,CCO/C([O-])=N/c1c[n+](N2CCOCC2)no1,inactive
5,COC(=O)[C@H]1[C@H]2C[C@@H]3c4[nH]c5cc(OC)ccc5c4CCN3C[C@H]2C[C@@H](OC(=O)c2cc(OC)c(OC)c(OC)c2)[C@@H]1OC,inactive
6,CC(C)NCC(O)c1cc(O)cc(O)c1 (stereo not given),inactive
7,C=CCc1ccccc1OCC(O)CNC(C)C (stereo not given),inactive
8,CN1CCN(CC(=O)N2c3ccccc3C(=O)Nc3cccnc32)CC1,inactive
9,CN(C)CCN(Cc1cccs1)c1ccccn1,inactive
10,CCn1ccnc1CC1COc2ccccc2O1 (stereo not given),inactive
11,Fc1ccc(C(c2ccc(F)cc2)N2CCN(C/C=C/c3ccccc3)CC2)cc1,inactive
12,CCN(CC)CCNC(=O)c1ccc(NC(C)=O)cc1,inactive
13,C(=C\c1ccccc1)/CN1CCN(C(c2ccccc2)c2ccccc2)CC1,inactive
14,O=C1NCN(c2ccccc2)C12CCN(CCCC(c1ccc(F)cc1)c1ccc(F)cc1)CC2,inactive
15,CCn1cc(C(=O)O)c(=O)c2cc3c(cc21)OCO3,inactive
16,CCOC(=O)c1cnc2c(cnn2CC)c1NN=C(C)C,inactive
17,CC(C)(Oc1ccc(CCNC(=O)c2ccc(Cl)cc2)cc1)C(=O)O,inactive
18,C#CCN(C)CCCOc1ccc(Cl)cc1Cl,inactive
19,NCCCNCCSP(=O)(O)O,inactive
20,CC(N=C(NC#N)Nc1ccncc1)C(C)(C)C (stereo not given),inactive
